The results in this text go back to PubChem BioAssay (NCATS).

Results filed as inconclusive are left out. Values without a mark were called inactive. Activity calls are given as the source filed them. Calls follow the shape of the dose curve; as a rule, active = well fitted curve in the direction sought with a large enough effect; inconclusive = small, poorly fitted or top-dose-only effect, or another doubt; inactive = no such curve, though single readings can be large; an effect the other way counts as inactive or inconclusive.

Assay [1] is described as follows: BET inhibitor-based combinations targeting novel dependencies in MECOM-rearranged (r) AML: SET-2 cell line (AID 2202231). Also: nearly all actives have a fitted effect of over 35% in size.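 As to viability: plate controls were DMSO treated cells for no effect and wells without cells for full effect.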 The note with it: SET-2 AML cells viability, CellTiter-Glo luminescence, 48 h; viability: stronger effect = lower value, concentration not given here. The essentials: (§1)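 Cells were plated at 500 per well and exposed to an 11-point dose series of each drug for 48 hr. Viability was measured by CellTiter-Glo luminescence, normalized to DMSO and empty-well controls, and summarized as AUC and per-cell-line Z-AUC.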

A short description of assay [2]: BET inhibitor-based combinations targeting novel dependencies in MECOM-rearranged (r) AML: OCI-AML3 cell line (AID 2202232). Also: nearly all actives have a fitted effect of over 35% in size. The conditions noted are these: Potency: OCI-AML3 viability. The gist of the method:
as §1

Assay [3] can be described thus: BET inhibitor-based combinations targeting novel dependencies in MECOM-rearranged (r) AML: MV-4-11 cell line (AID 2202233). Also: nearly all actives have a fitted effect of over 45% in size. The gist of the method:
(§2)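 Activity is given as area under the curve and as Z-AUC, mean-centred within each cell line. It comes from 11-point dose curves normalized to DMSO and empty wells. CellTiter-Glo luminescence was read after 48 hr drug exposure of 500 cells/well.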

A short description of assay [4]: BET inhibitor-based combinations targeting novel dependencies in MECOM-rearranged (r) AML: HNT-34 cell line (AID 2202234). Also: nearly all actives have a fitted effect of over 35% in size. The gist of the method:
as §2

The nature of assay [5]: BET inhibitor-based combinations targeting novel dependencies in MECOM-rearranged (r) AML: UCSD-AML1 cell line (AID 2202235). Also: nearly all actives have a fitted effect of over 40% in size. The gist of the method:
as §2

Assay [6] in a line: BET inhibitor-based combinations targeting novel dependencies in MECOM-rearranged (r) AML: AML-191 cell line (AID 2202236; also: nearly all actives have a fitted effect of over 35% in size). The gist of the method: as §1
Assay [7] is described as follows: BET inhibitor-based combinations targeting novel dependencies in MECOM-rearranged (r) AML: AML-194 cell line (AID 2202237; also: nearly all actives have a fitted effect of over 40% in size). The essentials: as §1
Potency is read from the fitted curve at half-maximal effect.

Regarding `CN(C)c1ccc(C(=O)NCCCCCCC(=O)NO)cc1`, the Potency in assay [1] was 0.934 µM (active); in assay [2] it was 0.833 µM (active); in assay [3], 0.59 µM (active); in assay [4] it was 1.18 µM (active); in assay [5] it was 1.05 µM (active); in assay [6] it was 1.18 µM (active). Besides, in assay [7], the Potency was 1.32 µM (active).

`O=C(O)CNC(=O)c1nc(Cl)c2ccccc2c1O`: in assay [1], the viability is 122%. The Potency result in assay [2], in assay [3], in assay [4], in assay [6] and in assay [7] was “inactive” in each case.

For `Cc1nc2ccc(CN(C)c3ccc(C(=O)N[C@@H](CCC(=O)O)C(=O)O)s3)cc2c(=O)[nH]1`, the Potency in assay [1] is 0.0468 µM (active); in assay [2] it was 0.0468 µM (active); in assay [3], 0.0468 µM (active); in assay [5] it was 0.0468 µM (active); in assay [7], 0.332 µM (active). Moreover, the Potency result in assay [4] is “inactive”.

Consider `CCC(C(=O)O)C1CCC(C)C(C(C)C(O)C(C)C(=O)C(CC)C2OC3(C=CC(O)[C@@]4(CC[C@](C)(C5CC[C@@](O)(CC)C(C)O5)O4)O3)C(C)CC2C)O1` (stereo not given in full), for which the Potency was 5.25 µM (active) in assay [1]; 1.48 µM (active) in assay [2]; 1.66 µM (active) in assay [3]; 0.525 µM (active) in assay [4]; 13.2 µM (active) in assay [5]; 1.18 µM (active) in assay [7].

For `COc1ncc(-c2ccc3nccc(-c4ccnnc4)c3c2)cc1NS(=O)(=O)c1ccc(F)cc1F`, the Potency in assay [1] is 0.332 µM (active); in assay [2], 0.0833 µM (active); in assay [3], 0.105 µM (active); in assay [4], 0.263 µM (active); in assay [6] it was 0.209 µM (active).

On to `CC(=O)c1cc2c(o1)C(=O)c1ccccc1C2=O`, for which the Potency in assay [1] was 2.63 µM (active); in assay [2], 2.63 µM (active); in assay [3], 0.833 µM (active); in assay [4], 2.35 µM (active); in assay [5], 2.95 µM (active); in assay [6], 2.35 µM (active). Further, in assay [7], the Potency was 2.35 µM (active).

With `NC(=O)c1nc(F)c[nH]c1=O`, the viability in assay [1] was 119%. The Potency entry in assay [2], in assay [3], in assay [4], in assay [5] and in assay [7] was “inactive” throughout.

Turning to `O=c1[nH]c(=O)n([C@H]2C[C@H](O)[C@@H](CO)O2)cc1F`, the Potency in assay [1] was 0.296 µM (active); in assay [2] it was 0.417 µM (active); in assay [3], 0.0742 µM (active); in assay [4] it was 5.9 µM (active); in assay [6] it was 0.263 µM (active).

For the compound `O=C1NC(=O)/C(=C/c2ccc3nccc(-c4ccncc4)c3c2)S1`, the Potency is 14.8 µM (active) in assay [1]; 1.05 µM (active) in assay [2]; 0.833 µM (active) in assay [3]; 1.05 µM (active) in assay [4]; 0.934 µM (active) in assay [6].

In the case of `N[C@@H]1CN(c2c(F)cc3c(=O)c(C(=O)O)cn([C@@H]4C[C@@H]4F)c3c2Cl)CC12CC2`, the viability in assay [1] was 105%. For the same compound, the Potency result in assay [2], in assay [3], in assay [4], in assay [5] and in assay [7] was “inactive” throughout.

For `N=C1S/C(=C\c2ccc(-c3ccc4c(c3)C(=O)NC4=O)o2)C(=O)N1c1ccc(Br)cc1`, the viability in assay [1] was 117%. For the same compound, the Potency entry in assay [2], in assay [3], in assay [4], in assay [5] and in assay [7] was “inactive” throughout.

In the case of `CC(=O)N[C@H]1CSSC[C@@H](C(N)=O)NC(=O)[C@H](C(C)C)NC(=O)[C@H](C)NC(=O)[C@H](Cc2cnc[nH]2)NC1=O`, the viability in assay [1] is 113%. Besides, the Potency entry in assay [2], in assay [3], in assay [4], in assay [5] and in assay [7] was “inactive” in each case.

For `N#Cc1cccnc1N1CCN(C(=O)c2cccc(Cc3n[nH]c(=O)c4ccccc34)c2)CC1`, the Potency in assay [1] was 0.296 µM (active); in assay [2] it was 0.166 µM (active); in assay [3] it was 0.059 µM (active); in assay [4], 0.0372 µM (active); in assay [5], 0.0833 µM (active); in assay [7], 0.132 µM (active).

Consider `COc1ccc2c(c1)c(C1=C(c3c[nH]c4ccccc34)C(=O)NC1=O)cn2CCCN(C)C`, for which the Potency in assay [1] is 23.5 µM (active); in assay [2] it was 20.9 µM (active); in assay [3], 0.372 µM (active); in assay [4], 16.6 µM (active); in assay [6] it was 23.5 µM (active); in assay [7], 23.5 µM (active).

For `COc1cc2c(NC3CCN(C)CC3)nc(N3CCCN(C)CC3)nc2cc1OCCCN(C)C`, in assay [1], the viability was 112%. Further, the Potency result in assay [2], in assay [3], in assay [4], in assay [6] and in assay [7] was “inactive” throughout.

Take `C[C@H]1C[C@H]2[C@@H]3CCC4=CC(=O)C=C[C@]4(C)[C@H]3C(=O)C[C@]2(C)[C@@]1(O)C(=O)CO`: the viability in assay [1] was 116%. Also, the Potency entry in assay [2], in assay [3], in assay [4], in assay [5] and in assay [7] was “inactive” throughout.
